T cruzi growth-1: T. cruzi intracellular proliferation inhibitors, primary screen, cell-based, beta-gal Tulahuen parasites, NIH3T3 host, luminescence | T. cruzi beta-gal in NIH3T3, GalScreen luminescence, 90 h | inhibition, % at 8.34 µM | actives 5.9% (n = 77,000);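 active = mean inhibition above about 93%, with at least 55% of replicates each passing it, limit read from the data, passing the limit was not always enough; inconclusive = only one of those two conditions holds; inactive = neither condition holds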
Pf Dd2 inh: P. falciparum Dd2 growth inhibitors, primary screen, SYBR Green fluorescence, single dose replicates; actives 2.3% (n = 94,000); 72 h; active compounds read low; activity change, % at 10 µM; AID 1159554, 2015; in the data active = activity change below about -80%; inconclusive = no clear call, values can overlap the other calls
C diff growth: C. difficile growth inhibitors, primary screen, HTS. growth activity, negative = inhibition, % at 16 µg/mL (by protocol). AID 1259249, 2017. actives 0.25% (n = 86,000). Clostridium difficile clinical isolate growth, OD600, 24 h; active compounds read low;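 active = mean growth activity at or below -80% and every replicate also at or below -80%; inconclusive = mean at or below -80% but some replicate above -80%; inactive = mean growth activity above -80%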
T cruzi growth-2: T. cruzi intracellular proliferation inhibitors, confirmation, cell-based, NIH3T3 host, beta-gal parasite, luminescence, cherry-pick; shares compounds with T cruzi growth-1; T. cruzi beta-gal in NIH3T3, GalScreen luminescence, 90 h; inhibition, % at 8.35 µM; actives 72% (n = 5,600); AID 651739, 2012;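 active = mean replicate inhibition above about 95% and at least 55% of replicates individually reaching it, limit read from the data; inconclusive = only one of the two criteria is met; inactive = neither criterion is met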
T cruzi growth-3: inhibitors of intracellular T. cruzi replication, confirmation, NIH3T3 host cells, beta-gal parasites, cherry-pick, set 2. AID 651740, 2012. inhibition, % at 2.09 µM. actives 21% (n = 5,600). T. cruzi beta-gal in NIH3T3, GalScreen luminescence, 90 h. shares compounds with T cruzi growth-1;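 active = mean inhibition above about 95%, with at least 55% of replicates also reaching it, limit read from the data; inconclusive = meets just one of the two conditions; inactive = meets neither condition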
3T3 cytotox: cytotoxicity in mouse NIH/3T3 fibroblasts, confirmation, cytotoxicity control for T. cruzi proliferation inhibitor project, cell-based, cherry-pick, single point; AID 651742, 2012; NIH/3T3 viability, CellTiter-Glo ATP luminescence, 90 h; actives 14% (n = 5,600); cytotoxicity (signal decrease), % at 8.35 µM; shares compounds with T cruzi growth-1;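 active = mean signal decrease across replicates above about 35% based on untreated-well scatter, with enough replicates individually passing, limit read from the data; inconclusive = no rule stated though some were filed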
NIH3T3 tox 2: NIH/3T3 fibroblast cytotoxicity, confirmation, cytotoxicity control, cell-based, cherry-pick, single point, set 2; AID 651744, 2012; inhibition, % at 24.9 µM; actives 56% (n = 5,600); shares compounds with T cruzi growth-1; NIH/3T3 viability, CellTiter-Glo ATP luminescence, 90 h;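 active = mean loss of cell viability signal at or above a set limit, and enough replicates individually reaching it; inconclusive = meets only the mean limit or only the replicate share; inactive = meets neither condition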
Hits are given with their value; . = inactive; ? = inconclusive; / = no result given. Hits are enriched below; roughly 6.8% of the tested compounds scored in any of these assays.

SMILES	T cruzi growth-1	Pf Dd2 inh	C diff growth	T cruzi growth-2	T cruzi growth-3	3T3 cytotox	NIH3T3 tox 2
Cc1ccc(S(=O)(=O)N(C)C[C@H]2Oc3cc(C#CC4CCCC4)ccc3S(=O)(=O)N([C@H](C)CO)C[C@@H]2C)cc1	127.0	.	.	100.3	108.2	.	51.1
COCC(=O)Nc1ccc2c(c1)OC[C@@H](C)N(Cc1cc(F)ccc1F)C[C@H](C)[C@@H](OC)CN(C)C2=O	107	.	/	.	.	.	.
CCc1cnc(N2[C@@H](C#N)[C@H](c3ccccc3)[C@@H]2CO)s1	.	.	.	/	/	/	/
C[C@@H]1CCCCO[C@H](CN(C)Cc2ccccc2)[C@@H](C)CN([C@@H](C)CO)C(=O)c2cc(NC(=O)c3ccccc3)ccc2O1	.	.	.	/	/	/	/
C[C@@H]1CN([C@@H](C)CO)C(=O)c2cccc(NS(=O)(=O)c3ccc(F)cc3)c2O[C@@H]1CN(C)Cc1ccncc1	.	.	.	/	/	/	/
CCCNC(=O)[C@@H]1[C@@H](CO)[C@@H]2Cn3c(ccc(-c4cccc(F)c4)c3=O)[C@H]1N2C(=O)c1ccccn1	103.1	.	.	?	.	.	.
Cc1ccc(S(=O)(=O)N(C)C[C@H]2OCCCC[C@H](C)Oc3ccc(NS(=O)(=O)c4ccccc4)cc3C(=O)N([C@H](C)CO)C[C@@H]2C)cc1	.	.	.	/	/	/	/
C[C@@H]1CN([C@H](C)CO)C(=O)c2cc(NC(=O)C3CCCCC3)ccc2O[C@@H](C)CCCCO[C@H]1CN(C)C(=O)Nc1cccc2ccccc12	.	?	.	/	/	/	/
C[C@H]1CN([C@@H](C)CO)C(=O)c2cccc(NC(=O)c3ccc(-c4nccs4)cc3)c2O[C@H]1CN(C)Cc1ccc(C(=O)Nc2ccccc2N)cc1	98	-91	.	102	101	.	56
CN(C)C(=O)c1ccc(-c2ccc([C@H]3[C@@H](CO)N4CCCCN(S(C)(=O)=O)C[C@@H]34)cc2)cc1	98	.	.	.	.	.	.
CC(=O)Nc1ccc2c(c1)C(=O)N(C)[C@@H]1CC[C@@H](CC(=O)Nc3cn(C)nc3C)O[C@H]1CO2	.	.	.	/	/	/	/
O=C(N[C@H]1CC[C@@H](CCNC(=O)C2CCOCC2)O[C@@H]1CO)c1ccccn1	.	.	.	/	/	/	/
C[C@@H]1CCCCO[C@@H](CN(C)C(=O)Nc2ccc(F)cc2)[C@@H](C)CN([C@H](C)CO)C(=O)c2cc(NC(=O)Nc3ccc(C(F)(F)F)cc3)ccc2O1	.	.	.	/	/	/	/
CCc1cnc(N2[C@H](CO)[C@@H](c3ccc(C#Cc4ccccc4F)cc3)[C@@H]2C#N)s1	103	.	.	96	111	.	85
C[C@@H]1CN([C@H](C)CO)S(=O)(=O)c2ccc(C#Cc3ccccn3)cc2O[C@@H]1CN(C)Cc1ccccc1	100.8	.	.	.	.	.	98.5
CO[C@@H]1CN(C)C(=O)c2cc(NS(=O)(=O)c3cccc(C)c3)ccc2OC[C@@H](C)NC[C@H]1C	.	.	/	/	/	/	/
N#C[C@@H]1[C@@H](c2ccc(C#CC3CCCC3)cc2)[C@@H](CO)N1S(=O)(=O)c1ccccc1	98.6	.	.	101.6	?	45.8	102.1
C[C@@H]1CN([C@@H](C)CO)C(=O)c2cc(C#CC(C)(C)O)cnc2O[C@@H]1CN(C)Cc1cncnc1	.	.	.	/	/	/	/
CO[C@@H]1CN(C)C(=O)c2cc(NC(=O)c3nc4ccccc4s3)ccc2OC[C@@H](C)NC[C@H]1C	.	.	/	/	/	/	/
CO[C@H]1CN(C)C(=O)c2ccc(NC(=O)c3ccccc3F)cc2OC[C@@H](C)N(C(=O)c2ccccc2F)C[C@@H]1C	.	.	/	/	/	/	/
CO[C@@H]1CN(C)C(=O)c2cc(NS(C)(=O)=O)ccc2OC[C@H](C)N(CCC(F)(F)F)C[C@H]1C	.	.	/	/	/	/	/
O=C(Cc1ccccc1)N1CC[C@H]2[C@H](CO)Nc3ccc(-c4cccc(F)c4)cc3[C@H]21	.	.	.	/	/	/	/
CCc1cnc(N2[C@@H](C#N)[C@@H](c3ccc(C#Cc4ccccc4F)cc3)[C@@H]2CO)s1	100	.	.	.	109	.	62
C[C@@H]1CN([C@H](C)CO)C(=O)Cc2cc(NC(=O)C3CCCCC3)ccc2O[C@H]1CN(C)C(=O)Nc1ccc(F)cc1	.	.	.	/	/	/	/
C[C@@H]1CCCCO[C@@H](CN(C)Cc2ccc(Cl)c(Cl)c2)[C@@H](C)CN([C@H](C)CO)C(=O)c2cc(NC(=O)C3CCCCC3)ccc2O1	107	.	.	107	?	.	.
SMILES	T cruzi growth-1	Pf Dd2 inh	C diff growth	T cruzi growth-2	T cruzi growth-3	3T3 cytotox	NIH3T3 tox 2
CC(C)CC#Cc1cnc2c(c1)C(=O)N([C@@H](C)CO)C[C@@H](C)[C@H](CN(C)Cc1cccc(F)c1)O2	103.3	.	.	104.3	.	.	107.5
COc1ccc(CN2C[C@@H](C)[C@H](OC)CN(C)C(=O)c3cc(NC(=O)c4nc5ccccc5s4)ccc3OC[C@@H]2C)cc1	/	.	/	/	/	/	/
CC(=O)N(C)C[C@H]1Oc2ncc(-c3ccccc3F)cc2C(=O)N([C@H](C)CO)C[C@@H]1C	.	.	.	/	/	/	/
COc1ccc2c3c([nH]c2c1)[C@H](CO)N(C(=O)CN(C)C)CC31CN(Cc2ccncc2)C1	/	.	.	/	/	/	/
Cn1cnc(CCNC(=O)C[C@H]2CC[C@@H]3[C@H](COC[C@@H](O)CN3C(=O)Nc3ccc(C(F)(F)F)cc3)O2)c1	113.6	.	.	100.5	.	.	.
CO[C@@H]1CN(C)C(=O)c2cc(NS(=O)(=O)c3ccccc3C)ccc2OC[C@@H](C)N(C)C[C@H]1C	.	.	/	/	/	/	/
CCCC#Cc1cnc2c(c1)C(=O)N([C@@H](C)CO)C[C@H](C)[C@H](CN(C)C(=O)C1CCOCC1)O2	.	.	.	/	/	/	/
CCN(C[C@@H]1[C@@H](c2ccc(-c3ccccc3)cc2)[C@H](CO)N1C(C)=O)C(C)=O	?	.	.	.	.	.	.
COc1ccc(NC(=O)N(C)C[C@@H]2Oc3cc(C#CCC(C)C)ccc3S(=O)(=O)N([C@@H](C)CO)C[C@H]2C)cc1	.	.	.	/	/	/	/
CCCNC(=O)N1CC[C@@H]2[C@H]1c1cc(C#Cc3ccc(OC)cc3)ccc1N(C)[C@@H]2CO	.	.	.	/	/	/	/

Compound activity as filed in PubChem.
